# TGFb SMAD3 inh: TGF-b pathway inhibition; HepG2 CAGA-GFP TGF-b/SMAD3 reporter, GFP fluorescence, 18 h; TGF-beta stimulated, 500 pg/mL final; 410,000 tested, 1.2% active; Potency, µM (highest dose often 46.1 µM), inactives show top-dose activity, negative = inhibition, actives largely listed as inhibitors; further: on the % scale 0 is the no-effect control and ±100 the full control effect; nearly all actives have a fitted effect of over 65% in size
#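 Per well, imaged GFP fluorescence of HEPG2 CAGA-GFP cells gives the signal; cells get compound, then TGF-beta (500 pg/mL final), 18 h at 37 degrees C; %Activity versus -TGF-beta and +DMSO controls.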
# HepG2 tox: HepG2 cytotoxicity, counter-screen for TGF-b inhibitors | HepG2 CAGA-GFP viability, ATP luminescence, 18 h | 410,000 tested, 0.76% active | Potency, µM (highest dose often 46.1 µM), without a hit: at the top dose activity change, negative = cytotoxicity, usual class: cytotoxic
#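 HepG2 CAGA-GFP cells (1000/well, DMEM with 1% FBS) received compound, then TGF-beta at 500 pg/mL final, and were incubated 18 hours at 37 degrees C. Viability was read by CellTiter-Glo luminescence. Media-only wells were set as complete cell-killing and DMSO as no toxicity.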
# A549 viability: A549 cytotoxicity, counter-screen for Nrf2 inhibitors | A549 ARE-Fluc cells, CellTiter-Fluor viability, 18-24 h | Potency, µM (titrated, usually from 46 µM), inactives show at the top dose activity change, negative = cytotoxicity, hits mostly inhibitors | 390,000 tested, 0.16% active; further: on the % scale 0 is the no-effect control and ±100 the full control effect
#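 A549 ARE-Fluc cells in 5% FBS OPTI-MEM, 5000 cells/well, rested 2 h then exposed to compounds in concentration-response for 18-24 h at 37 °C. Viability by CellTiter-Fluor fluorescence (Ex 405/Em 525) after 30 min; luciferase luminescence (BugLite, 15 min, RT) read afterwards.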
# ATXN viability: reduces viability in counter-screen for ATXN expression inhibitors; S2 cells (HEK-293 line with an ATXN2-luciferase reporter) viability, CellTiter-Fluor protease fluorescence, 24 h; Potency, µM (titrated, usually from 56.7 µM), usual class: cytotoxic; 400,000 tested, 0.49% active; AID 651635; further: nearly all actives have a fitted effect of over 40% in size
# Nrf2 block: inhibitors of Nrf2 signaling. Potency, µM (series often up to 46 µM), for the others: top-dose activity change, negative = inhibition, most hits filed as inhibitors. A549 ARE-Fluc reporter, luciferase luminescence, 18-24 h. 360,000 tested, 2.1% active; further: on the % scale 0 is the no-effect control and ±100 the full control effect; nearly all actives have a fitted effect of over 60% in size
#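 Concentration-response testing used A549 ARE_Fluc cells at 5000 cells/well. Following an 18-24 h compound incubation, viability was read by fluorescence (Ex 405/Em 525) and luciferase output by luminescence.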
# ATXN2 expr inh: reduces ATXN2 reporter expression in HEK-293 cells | HEK-293 ATXN2-luciferase reporter, luminescence, 24 h | 360,000 tested, 0.72% active | AID 1745845 | Potency, µM (top dose mostly 57 µM), inactives show top-dose activity change, negative = inhibition, most hits filed as inhibitors; further: on the % scale 0 is the no-effect control and ±100 the full control effect; nearly all actives have a fitted effect of over 55% in size
#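 ATXN2-luciferase reporter cells (luciferase flanked by upstream and downstream ATXN2 gene portions) were treated 24 h at 37 °C with compounds at up to 57 uM. SteadyGlo luminescence gave expression; GF-AFC fluorescence gave viability.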
# * marks the source's active call; other numbers are inactive results; i = inactive; ? = inconclusive; . = no result given; ! = a repeat was not active; [ ] = dose if it differs, or a comment. This is a sample that favours compounds with a hit; in the whole collection about 3.8% have one here. The call rests on the fitted dose curve; in most records, active means well fitted curve in the direction sought with a large enough effect; inconclusive means small, poorly fitted or top-dose-only effect, or another doubt; inactive means no such curve, though single readings can be large; an effect the other way counts as inactive or inconclusive. Potency means the concentration at half of the fitted maximal effect.
SMILES,TGFb SMAD3 inh,HepG2 tox,A549 viability,ATXN viability,Nrf2 block,ATXN2 expr inh
Cc1nc2cc(-c3ccc(Cl)cc3)nn2c(C)c1CCC(=O)N1CCN(c2ccccc2)CC1,1%,3%,-2%,i,?,2%
Cc1ccc(-c2csc3nc4c5ccccc5c(NCCCN(C)C)nn4c(=O)c23)cc1,?,14µM*,1%,i,17%,-30%
CN1CCN(Cc2nc3ccccc3c(=O)n2Cc2nc(-c3cccc([N+](=O)[O-])c3)cs2)CC1,?,-24%,?,i,-12%,-37%[11.3 µM]
CCOC(=O)c1cc(-c2cccs2)nc2c1c(C)nn2-c1ccccn1,?,-22%,-20%,?,23µM*,?
CN1C/C(=C/c2cccnc2)C(=O)/C(=C/c2cccnc2)C1,2.8µM*,-77%,0%,?,10%,20µM*
CSc1ccc(/C=C/C(=O)OCC(=O)c2ccc[nH]2)cc1,6%,10%,-2%,i,6%,21%
Cc1oc(-c2ccccc2F)nc1Cn1c(SCc2cccc(Cl)c2)nc2ccncc21,18µM*,-19%,?,.,?,.
COc1ccc(Cl)cc1NC(=O)CN(C)C(=O)c1ccc(-n2cncn2)cc1,1%,-17%,2%,i,1%,-5%
O=C(Nc1ccc(-c2csc(Nc3ccccc3)n2)cc1)c1cc([N+](=O)[O-])cc(C(F)(F)F)c1,?,-13%,-19%,13µM*,?,?
NC(N)=N/N=C/c1ccc2cccc(OCc3ccccc3)c2n1,?,-84%,-11%,?,-28%,30µM*
COCCN1C(=O)COc2ccccc2C1C(=O)Nc1ccc2c(c1)OCCO2 (stereo not drawn),.,.,.,i,.,-3%
COc1ccc(OC)c(CNC(=O)CCCn2ccc3cc(S(=O)(=O)N4CCCC4)ccc32)c1,-1%,-5%,?,?,15µM*,-19%
O=S(=O)(c1ccc(Br)s1)N1CCN(c2ccnc3cc(Cl)ccc23)CC1,-42%,9%,-6%,i,21µM*,-25%
CC(C)c1nnc(NC(=O)c2c(O)c3cccc4c3n(c2=O)CCC4)s1,-11%,-11%,?,i,16µM*,-20%
CN(C)CC1CCC/C(=C\c2ccc(OC(=O)c3ccc(Cl)cc3)cc2)C1=O (stereo not drawn),?,29%,?,24µM*,?,-26%
CCC(C)(C)N(C(=O)CCC(=O)Nc1cc(C)on1)C(C(=O)NC(C)(C)C)c1ccc(OC)cc1 (stereo not drawn),13%,-8%,-12%,i,-13%,-13%
CC1CCCC(NC(=S)NC(=O)c2ccccc2Br)C1C (stereo not drawn),?,-18%,-12%,i,?,10%
O=C1CCCN1c1ccc(S(=O)(=O)Nc2cccnc2)cc1,?,-3%,0%,?,-7%,-31%
COc1cn(CC(=O)Nc2c(C)cc(C)cc2C)c(CN2CCCCC2)cc1=O,1%,1%,1%,.,.,.
COc1cccc(OCCSc2nc3ccccc3c(=O)[nH]2)c1,20%,0%,-1%,i,-30%,6%
COCCNC(=S)N/N=C(\C)c1ccccc1OC,-9%,0%,-2%,i,2%,3%
COc1ccc(C2Nc3ccccc3C(=O)N2Cc2ccccc2)cc1COc1ccccc1OC (stereo not drawn),.,.,2%,.,-27%,.
CN1CCN(c2ccc(NC(=O)c3ccc(-c4ccc(Br)cc4)o3)cc2)CC1,?,22µM*,?,?,-6%,?
O=C(CSc1cccc2cccc(Cl)c12)NCc1cccs1,-4%,-3%,5%,i,9%,-15%
CCSc1nn(CC(=O)Nc2cccc(CC)c2)c(N)c1S(=O)(=O)c1ccccc1,11µM*,-39%,-16%,?,?,?
SMILES,TGFb SMAD3 inh,HepG2 tox,A549 viability,ATXN viability,Nrf2 block,ATXN2 expr inh
COc1ccc(-n2cccc2C=O)cc1,8%,-2%,4%,i,?,1%
Cc1ccnc2nc(C(=O)OCC(=O)N(CC(C)C)C3CCS(=O)(=O)C3)nn12 (stereo not drawn),18%,5%,0%,i,11%,7%
COc1ccc(C(NC=O)c2cc(OC)c(OC)cc2Br)cc1OC (stereo not drawn),-6%,3%,-4%,i,-23%,14%
CCc1ccc(NC(=O)Cn2nc(SC)c(S(=O)(=O)c3ccc(OC)cc3)c2N)cc1,-24%,-9%,9%,i,?,3%
COC(=O)N[C@H](c1ccccc1)[C@@]1(C)C[C@@H]1[C@@H](C)C(=O)Nc1ccc2ccccc2c1,-1%,0%,?,i,18µM*!,-7%
CN(C)c1ccc(/C=C/N2C=CCc3c2ccc2ccccc32)cc1,7.1µM*,-85%,.,.,.,.
Cc1ccc(/C=C2\SC(=S)N(CCCC(=O)Nc3ccc(O)cc3)C2=O)cc1,-23%,-20%,-13%,i,16µM*,10µM*
Fc1ccc(-c2nc3n(n2)Cc2ccccc2-3)cc1,?,8.9µM*,0%,i,.,52%
O=C(Nc1ccc(F)cc1)/C(=C1/CCCCCN1)[N+](=O)[O-],4%,1%,0%,i,7%,6%
N#Cc1ccsc1NC(=O)c1ccc(Cl)c([N+](=O)[O-])c1,7.1µM*,-34%,-3%,i,0%,.
COc1cc(C2c3c(-c4ccccc4O)n[nH]c3C(=O)N2CCO)ccc1OCc1ccccc1 (stereo not drawn),-25%,-18%,-6%,.,0%,.
CN(c1ncccc1CNc1nc(Nc2ccc3c(c2)CC(=O)N3)ncc1C(F)(F)F)S(C)(=O)=O,.,.,.,.,.,4.3µM*
COc1cc2c(cc1OC)CN(C(=O)c1cc(S(=O)(=O)N3CCOCC3)c(Cl)cc1Cl)CC2,?,-1%,-5%,i,?,-15%
FC(F)(F)c1cccc(N2CCN(C(=S)NC3CCCCC3)CC2)c1,?,-26%,-16%,?,16µM*,?
O=C(Cc1ccccc1)Nc1scc(-c2ccccc2)c1C(=O)N1CCOCC1,0%,-11%,3%,i,11%,1%
